Results filed as inconclusive are left out. Calls of active or inactive are those of the source. The call rests on the fitted dose curve.
Assay: Primary qHTS to identify inhibitors of SARS-CoV-2 cell entry (AID 1645846); further: nearly all actives have a fitted effect of over 45% in size
Details: SARS-CoV-2 pseudovirus cell entry assay, luminescence; activity change, negative = inhibition: at 57.1 µM (top of the series) unless noted
Method in brief: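 Luminescence readout (Bright-Glo luciferase) 48 h after pseudoparticle addition. HEK293-ACE2 cells, 1500/well; compound pre-incubation 1 h; Normalized to spike PP and bald PP.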
Potency means the concentration at half of the fitted maximal effect.

Row | Compound | activity change, negative = inhibition [%] | Potency
1 | COc1cc(C(=O)NC2CCN(C)CC2)c(F)cc1Nc1ncc2c(n1)N(C1CCCC1)CC(F)(F)C(=O)N2C | -99.3 | 
2 | CCNCCc1ccc(CN(CC)c2cc(OC)ccc2[C@@H]2CCc3cc(O)ccc3C2)cc1 |  | 31.6 µM (active)
3 | CN(C)C/C=C/C(=O)Nc1ccc(C(=O)Nc2cccc(Nc3ncc(Cl)c(-c4c[nH]c5ccccc45)n3)c2)cc1 |  | 1 µM (active)
4 | COc1ccc(N(C)c2nc(C)nc3ccccc23)cc1 | -80.5 | 
5 | Nc1nccc2c1ncn2[C@@H]1C=C(CO)[C@@H](O)[C@H]1O | -51.3 | 
6 | Cc1ccc(S(=O)(=O)Cc2nc(-c3ccc(C(=O)NCc4cccnc4)cc3)oc2C)cc1 | -96.2 | 
7 | COc1cc(OC)c(/C=C/S(=O)(=O)Cc2ccc(OC)c(NCC(=O)O)c2)c(OC)c1 | -75.7 | 
8 | C[C@@H]1COCCN1c1cc(C2(S(C)(=N)=O)CC2)nc(-c2ccnc3[nH]ccc23)n1 (stereo partly drawn) |  | 10 µM (active)
9 | C=CC(=O)Nc1cccc(C)c1Nc1ncc2cc(-c3c(Cl)c(OC)cc(OC)c3Cl)ccc2n1 | -95 | 
10 | COC(=O)N1CC2(CC2)C[C@H](C(=O)NO)[C@H]1C(=O)N1CCN(c2ccccc2)CC1 | -12.3 | 
11 | COC(C)(C)CCn1nc(Nc2c(C)cccc2C)c2cnc(Nc3ccc(OCCN4CCCC4)c(F)c3)nc21 |  | 11.2 µM (active)
12 | O=C(O)C[C@H]1CCc2c1[nH]c1ccc(OCc3ccc(C4CCCC4)c(C(F)(F)F)c3)cc21 | -95.5 | 
13 | CC(=O)NCC(=O)N1[C@@H]2CC[C@H]1c1ccc(Nc3ncc(C(F)(F)F)c(NC4CCC4)n3)cc12 |  | 3.16 µM (active)

Reference: PubChem BioAssay (NCATS)
